Laboratory results published in PubChem BioAssay (NCI).
This is part of a sample that, as a whole, favours compounds with a hit. Of some 83,000 tested, about 20% had one in any assay.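 48-hour exposure, single concentration, 96-well plates; percent growth endpoint where 0 means no net growth. Active: below 10.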 Values without a mark were called inactive. Calls of active or inactive are those of the source.

Key:
Assay in all cases: NCI-60 one-dose screen, 48 h (100 = growth as untreated, 0 = no growth, -100 = all killed)
Conditions in all cases: 10 µM unless noted
HCT-15 colon = tested on: HCT-15 colon
HT29 colon = tested on: HT29 colon
SNB-75 CNS = tested on: SNB-75 CNS
SNB-19 CNS = tested on: SNB-19 CNS
U251 CNS = tested on: U251 CNS
PC-3 prostate = tested on: PC-3 prostate
UACC-62 melanoma = tested on: UACC-62 melanoma
LOX IMVI melanoma = tested on: LOX IMVI melanoma
SK-MEL-28 melanoma = tested on: SK-MEL-28 melanoma
SK-MEL-2 melanoma = tested on: SK-MEL-2 melanoma
SN12C renal = tested on: SN12C renal
UO-31 renal = tested on: UO-31 renal
TK-10 renal = tested on: TK-10 renal
ACHN renal = tested on: ACHN renal
CAKI-1 renal = tested on: CAKI-1 renal
A498 renal = tested on: A498 renal
CCRF-CEM leukemia = tested on: CCRF-CEM leukemia
MOLT-4 leukemia = tested on: MOLT-4 leukemia
EKVX NSCLC = tested on: EKVX NSCLC

SMILES	growth (HCT-15 colon)	growth (HT29 colon)	growth (SNB-75 CNS)	growth (SNB-19 CNS)	growth (U251 CNS)	growth (PC-3 prostate)	growth (UACC-62 melanoma)	growth (LOX IMVI melanoma)	growth (SK-MEL-28 melanoma)	growth (SK-MEL-2 melanoma)	growth (SN12C renal)	growth (UO-31 renal)	growth (TK-10 renal)	growth (ACHN renal)	growth (CAKI-1 renal)	growth (A498 renal)	growth (CCRF-CEM leukemia)	growth (MOLT-4 leukemia)	growth (EKVX NSCLC)
COc1cc(-c2nc3cc(Cl)c(Cl)cc3[nH]2)ccc1OCC(=O)N=Nc1c(O)[nH]c2ccccc12	64.4%	-23.1% (active)	-90% (active)	0.731% (active)	-92% (active)	-59.3% (active)	-93.9% (active)	-100% (active)	-93.4% (active)	-80.7% (active)	-69.7% (active)	93.5%	-12% (active)	20%	-46.8% (active)	-45.9% (active)	-44.8% (active)	-50.7% (active)	–
CC[N+](CC)=c1sc2c(s1)C(c1ccc(Cl)cc1)Oc1ccc(Cl)cc1-2 (stereo unspecified)	62.9%	0.814% (active)	4.43% (active)	12%	-53.8% (active)	3.92% (active)	-2.82% (active)	-62.7% (active)	18%	-31.3% (active)	–	70.5%	44%	88.5%	–	28.6%	-17% (active)	-10.1% (active)	16.4%
COc1ccc(C2Nc3c(c(C(C)(C)C)nn3-c3ccccc3)C(=O)CS2)cc1 (stereo unspecified)	97.7%	86.7%	89.2%	98.8%	102%	79.5%	80%	94.5%	113%	98.8%	–	72%	100%	99.9%	81.9%	113%	83.9%	75.7%	93.9%
CCCCCCN(CCCCCC)CCC(O)c1ccc2ccccc2c1 (stereo unspecified)	48.1%	27.7%	68.2%	78.5%	62.7%	48.6%	77.3%	40.5%	88.1%	–	58.6%	38.4%	72%	68.7%	53%	48.3%	41.8%	45.7%	71%
